The text below walks through data of publication PMC7862700, “An all-to-all approach to the identification of sequence-specific readers for epigenetic DNA modifications on cytosine”.

Common to all, as to experiment: DAPPL (digital affinity profiling via proximity ligation, sequencing); 10 mM Tris-HCl pH 7.5, 50 mM NaCl, 1 mM DTT, 4% glycerol, room temperature, 30 min; GST-TFs on glutathione beads, 16-mer random dsDNA library, 0.1% formaldehyde crosslink after washing; high values mean tight binding
Common to all, as to details: protein: recombinant; tags: N-terminal GST; dsDNA, one strand shown

Assay [1] concerns the target T1, ERF (Homo sapiens, UniProt P50548 1-548).
T1 sequence: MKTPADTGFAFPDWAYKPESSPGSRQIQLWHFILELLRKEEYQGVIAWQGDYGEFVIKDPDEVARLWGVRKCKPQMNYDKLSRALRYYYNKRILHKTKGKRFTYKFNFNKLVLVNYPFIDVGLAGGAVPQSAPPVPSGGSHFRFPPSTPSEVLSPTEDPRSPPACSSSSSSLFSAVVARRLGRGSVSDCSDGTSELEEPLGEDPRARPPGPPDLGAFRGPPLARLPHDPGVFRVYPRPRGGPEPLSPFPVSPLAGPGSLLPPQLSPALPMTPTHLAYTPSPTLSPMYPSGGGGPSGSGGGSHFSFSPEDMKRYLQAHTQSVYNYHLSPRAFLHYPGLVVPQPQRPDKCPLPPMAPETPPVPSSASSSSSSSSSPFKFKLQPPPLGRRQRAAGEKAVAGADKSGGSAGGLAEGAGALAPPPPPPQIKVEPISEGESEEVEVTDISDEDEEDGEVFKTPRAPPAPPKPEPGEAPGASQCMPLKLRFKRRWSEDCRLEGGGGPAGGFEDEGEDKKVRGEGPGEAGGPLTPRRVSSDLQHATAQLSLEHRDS
In a few lines: (§1)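 A tag-only sample was pooled with DNA-barcoded human transcription factors that had been expressed in yeast as GST fusions and captured on glutathione beads. The pools were incubated for 30 min at room temperature with 200 nmole of a random double-stranded 16-mer DNA library in Tris/NaCl/DTT/glycerol buffer, then washed, crosslinked with 0.1% formaldehyde, proximity-ligated (BsaI/T4 ligase, 1 h, 37 °C), PCR-amplified and sequenced on an Illumina NextSeq500. Binding signal is each hexamer's read frequency for a factor divided by its frequency for the tag-only sample.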

For assay [2], the target named is T2, ETV3L (Homo sapiens, UniProt Q6ZN32 1-361).
T2 sequence: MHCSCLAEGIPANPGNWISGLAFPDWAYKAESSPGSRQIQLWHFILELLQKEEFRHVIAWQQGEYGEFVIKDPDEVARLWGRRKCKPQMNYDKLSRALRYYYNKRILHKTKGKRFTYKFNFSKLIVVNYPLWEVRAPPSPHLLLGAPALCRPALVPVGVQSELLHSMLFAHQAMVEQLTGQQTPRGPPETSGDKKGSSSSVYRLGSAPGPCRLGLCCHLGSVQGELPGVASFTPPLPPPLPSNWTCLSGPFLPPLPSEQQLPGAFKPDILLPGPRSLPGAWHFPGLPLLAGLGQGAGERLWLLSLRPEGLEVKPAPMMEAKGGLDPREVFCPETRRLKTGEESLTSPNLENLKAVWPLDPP
The method in brief: as §1

For assay [3], the target named is T3, ETS2 (Homo sapiens, UniProt P15036 1-469).
T3 sequence: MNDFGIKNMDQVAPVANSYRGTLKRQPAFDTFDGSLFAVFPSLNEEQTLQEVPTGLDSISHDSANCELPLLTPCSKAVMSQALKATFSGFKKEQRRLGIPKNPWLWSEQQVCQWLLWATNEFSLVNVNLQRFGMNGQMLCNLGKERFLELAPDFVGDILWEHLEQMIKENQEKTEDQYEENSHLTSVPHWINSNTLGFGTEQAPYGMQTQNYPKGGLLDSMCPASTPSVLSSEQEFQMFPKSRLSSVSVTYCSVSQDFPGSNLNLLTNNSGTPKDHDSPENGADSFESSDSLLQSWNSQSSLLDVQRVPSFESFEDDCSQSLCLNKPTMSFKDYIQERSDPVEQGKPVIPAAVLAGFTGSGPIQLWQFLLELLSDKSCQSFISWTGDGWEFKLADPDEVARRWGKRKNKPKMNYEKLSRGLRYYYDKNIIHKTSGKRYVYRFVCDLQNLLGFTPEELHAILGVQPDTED
The method in brief:
as §1

Assay [4] addresses T4, SPDEF (Homo sapiens, UniProt O95238 1-335).
T4 sequence: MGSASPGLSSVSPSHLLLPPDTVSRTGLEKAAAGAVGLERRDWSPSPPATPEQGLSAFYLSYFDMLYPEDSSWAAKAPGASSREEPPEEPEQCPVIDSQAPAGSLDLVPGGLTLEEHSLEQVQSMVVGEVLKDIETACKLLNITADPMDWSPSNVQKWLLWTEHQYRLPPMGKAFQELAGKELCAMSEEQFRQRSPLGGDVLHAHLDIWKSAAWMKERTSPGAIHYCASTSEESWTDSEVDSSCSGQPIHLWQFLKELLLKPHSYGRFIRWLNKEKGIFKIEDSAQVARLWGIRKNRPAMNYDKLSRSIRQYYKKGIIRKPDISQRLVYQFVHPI
In a few lines: as §1

The target in assay [5] is T5, ETV7 (Homo sapiens, UniProt Q9Y603 1-341).
T5 sequence: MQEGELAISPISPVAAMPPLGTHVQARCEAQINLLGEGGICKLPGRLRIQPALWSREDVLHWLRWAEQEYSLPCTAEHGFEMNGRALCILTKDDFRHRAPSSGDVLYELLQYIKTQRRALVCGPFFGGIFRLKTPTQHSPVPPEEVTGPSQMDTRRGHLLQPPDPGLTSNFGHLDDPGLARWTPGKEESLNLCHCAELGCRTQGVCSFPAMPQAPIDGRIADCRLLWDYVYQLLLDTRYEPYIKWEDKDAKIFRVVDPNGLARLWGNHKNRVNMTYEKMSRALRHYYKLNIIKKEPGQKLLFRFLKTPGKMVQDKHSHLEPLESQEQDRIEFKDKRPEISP
In a few lines: as §1

In assay [6] the target is T6, ETV3 (Homo sapiens, UniProt P41162-2 1-143).
T6 sequence: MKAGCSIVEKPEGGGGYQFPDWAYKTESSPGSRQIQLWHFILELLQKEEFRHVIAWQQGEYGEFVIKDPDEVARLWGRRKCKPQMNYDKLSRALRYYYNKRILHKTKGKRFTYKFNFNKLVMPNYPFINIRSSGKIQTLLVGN
In a few lines: as §1

For assay [7], the target named is ETV6 (Homo sapiens, UniProt P41212 1-452). In a few lines: as §1
Chain of ETV6 (P41212 whole entry): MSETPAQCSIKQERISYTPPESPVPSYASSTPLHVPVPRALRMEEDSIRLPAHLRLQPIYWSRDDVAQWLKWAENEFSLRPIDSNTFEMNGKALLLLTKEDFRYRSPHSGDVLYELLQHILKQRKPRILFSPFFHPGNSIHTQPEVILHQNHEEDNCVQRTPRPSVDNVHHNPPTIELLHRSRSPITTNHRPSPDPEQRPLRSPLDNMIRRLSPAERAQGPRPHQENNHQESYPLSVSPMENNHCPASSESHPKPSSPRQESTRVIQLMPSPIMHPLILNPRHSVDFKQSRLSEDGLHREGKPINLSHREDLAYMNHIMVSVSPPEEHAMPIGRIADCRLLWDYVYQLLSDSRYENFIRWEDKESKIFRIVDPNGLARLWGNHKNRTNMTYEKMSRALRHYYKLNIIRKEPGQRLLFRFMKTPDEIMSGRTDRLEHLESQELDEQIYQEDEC
Assay [8] concerns the target T7, ELF5 (Homo sapiens, UniProt Q9UKW6-2 1-255).
T7 sequence: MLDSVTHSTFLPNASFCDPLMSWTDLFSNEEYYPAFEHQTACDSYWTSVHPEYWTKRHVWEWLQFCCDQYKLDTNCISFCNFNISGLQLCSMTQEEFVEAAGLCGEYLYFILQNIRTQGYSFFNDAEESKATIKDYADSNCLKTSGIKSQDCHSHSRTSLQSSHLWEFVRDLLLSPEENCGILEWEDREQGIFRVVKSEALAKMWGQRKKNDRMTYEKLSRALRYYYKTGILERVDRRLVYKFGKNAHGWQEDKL
The method in brief:
as §1

On to GTGCTA, for which the binding signal in assay [1] was 1.02 fold enrichment (6-mer frequency, TF over GST control); in assay [2], 1.04 fold enrichment (6-mer frequency, TF over GST control); in assay [3], 1.13 fold enrichment (6-mer frequency, TF over GST control); in assay [4], 1.12 fold enrichment (6-mer frequency, TF over GST control); in assay [5], 1 fold enrichment (6-mer frequency, TF over GST control); in assay [6], 1.11 fold enrichment (6-mer frequency, TF over GST control).

Take GGCATT: the binding signal in assay [1] was 1.08 fold enrichment (6-mer frequency, TF over GST control); in assay [2], 1.06 fold enrichment (6-mer frequency, TF over GST control); in assay [3], 1.09 fold enrichment (6-mer frequency, TF over GST control); in assay [4] it was 1 fold enrichment (6-mer frequency, TF over GST control); in assay [5], 1.05 fold enrichment (6-mer frequency, TF over GST control); in assay [6], 1.07 fold enrichment (6-mer frequency, TF over GST control). Moreover, the binding signal in assay [7] was 1.12 fold enrichment (6-mer frequency, TF over GST control).

Regarding CAAAGC, the binding signal in assay [1] was 1.13 fold enrichment (6-mer frequency, TF over GST control); in assay [2], 1.07 fold enrichment (6-mer frequency, TF over GST control); in assay [3], 1 fold enrichment (6-mer frequency, TF over GST control); in assay [4], 1.06 fold enrichment (6-mer frequency, TF over GST control); in assay [8], 1.01 fold enrichment (6-mer frequency, TF over GST control); in assay [6], 1.08 fold enrichment (6-mer frequency, TF over GST control). Moreover, the binding signal in assay [7] is 1.08 fold enrichment (6-mer frequency, TF over GST control).

Consider CGGCTT, for which the binding signal is 1.27 fold enrichment (6-mer frequency, TF over GST control) in assay [1]; 1.1 fold enrichment (6-mer frequency, TF over GST control) in assay [2]; 1.21 fold enrichment (6-mer frequency, TF over GST control) in assay [3]; 1.33 fold enrichment (6-mer frequency, TF over GST control) in assay [4]; 1.19 fold enrichment (6-mer frequency, TF over GST control) in assay [8]; 1.15 fold enrichment (6-mer frequency, TF over GST control) in assay [6]. Moreover, in assay [7], the binding signal was 1.16 fold enrichment (6-mer frequency, TF over GST control).

In the case of CACACG, the binding signal in assay [1] is 1.12 fold enrichment (6-mer frequency, TF over GST control); in assay [2] it was 1.21 fold enrichment (6-mer frequency, TF over GST control); in assay [3], 1.12 fold enrichment (6-mer frequency, TF over GST control); in assay [4], 1.16 fold enrichment (6-mer frequency, TF over GST control); in assay [8], 1.04 fold enrichment (6-mer frequency, TF over GST control); in assay [6] it was 1.1 fold enrichment (6-mer frequency, TF over GST control). In assay [7], the binding signal is 1.18 fold enrichment (6-mer frequency, TF over GST control).

Consider TGACTA, for which the binding signal in assay [1] was 1.14 fold enrichment (6-mer frequency, TF over GST control); in assay [2] it was 1.08 fold enrichment (6-mer frequency, TF over GST control); in assay [3], 1.04 fold enrichment (6-mer frequency, TF over GST control); in assay [4] it was 1.08 fold enrichment (6-mer frequency, TF over GST control); in assay [5] it was 1.07 fold enrichment (6-mer frequency, TF over GST control); in assay [6], 1.05 fold enrichment (6-mer frequency, TF over GST control). The binding signal in assay [7] is 1.15 fold enrichment (6-mer frequency, TF over GST control).

GTTATC: the binding signal in assay [1] is 1.06 fold enrichment (6-mer frequency, TF over GST control); in assay [2] it was 1.07 fold enrichment (6-mer frequency, TF over GST control); in assay [3], 1.14 fold enrichment (6-mer frequency, TF over GST control); in assay [4], 1.11 fold enrichment (6-mer frequency, TF over GST control); in assay [8] it was 1.14 fold enrichment (6-mer frequency, TF over GST control); in assay [6] it was 1.07 fold enrichment (6-mer frequency, TF over GST control). Further, the binding signal in assay [7] was 1.1 fold enrichment (6-mer frequency, TF over GST control).

In the case of CCACAA, the binding signal was 1.24 fold enrichment (6-mer frequency, TF over GST control) in assay [1]; 1.26 fold enrichment (6-mer frequency, TF over GST control) in assay [2]; 1.23 fold enrichment (6-mer frequency, TF over GST control) in assay [3]; 1.14 fold enrichment (6-mer frequency, TF over GST control) in assay [4]; 1.18 fold enrichment (6-mer frequency, TF over GST control) in assay [8]; 1.12 fold enrichment (6-mer frequency, TF over GST control) in assay [6]. For the same sequence, in assay [7], the binding signal was 1.18 fold enrichment (6-mer frequency, TF over GST control).
